As usually defined, the viability is a read-out of living cells in per cent, often relative to untreated cells.

Among all 1,200 compounds or so, about 400 (33%) were called active. These entries were drawn from the full list. Measured potencies and affinities stand elsewhere. Values without a mark were called inactive. The rule behind the calls is not given here.

The record followed here is PubChem BioAssay AID434958 (Southern Research Specialized Biocontainment Screening …, 2010).

This assay in a line: mammalian cell cytotoxicity, dose response, cytotoxicity control (AID 434958).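 Note: cells exposed to compound for 72 hours before readout.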 Conditions: cytotoxicity counter-screen; series mostly up to 40 µM; viability: at the top concentration. (In general: Counterscreens check selectivity or assay interference.)
Turning to `O=C(NCCC1=CCCCC1)NC1CCCCC1`, the “viability” value is 105%.

As to `CCC1CCCCN1C(=O)CSc1nnc(-c2ccc(Cl)s2)o1` (stereo not given), the “viability” value is 98%.

`O=C(NCc1ccco1)c1cc2n(n1)C(C(F)(F)F)CC(c1ccc(F)cc1)N2` (stereo not given): the “viability” value is 92.2%.

Consider `O=C(CN1CCN(c2ccccn2)CC1)Nc1ccc(Cl)c(C(F)(F)F)c1`, for which the “viability” value was 95.8%.

Consider `N#Cc1ccc(NC(=O)COC(=O)C2=COCCO2)cc1`, for which the “viability” value was 109%.

In the case of `CCOC(=O)c1c(C)oc2c1c(CN1CCN(C(=O)OCC)CC1)c(O)c1ccccc12`, the “viability” value is 86.2%.

Turning to `COc1cc2c(cc1OC)C(c1ccccc1)CC2=O` (stereo not given), the “viability” value was 85.2%.

Take `Cc1ccccc1Cn1cc(NC(=O)CSc2nc3c(c(C(F)(F)F)n2)CCc2ccccc2-3)cn1`: the “viability” value is 90.7%.

As to `CCO[C@H]1OC(C(=O)NCc2nc3ccccc3[nH]2)=C[C@@H](c2cn(C(C)=O)c3ccccc23)[C@@H]1CCCO`, the “viability” value was 81.8%.

As for `CCCc1c(C)nc2c(OC)cccc2c1SCC(=O)O`, the “viability” value was 107%.

`O=C(O/N=C\c1ccc(N2CCCCC2)c([N+](=O)[O-])c1)c1c(F)cccc1F`: the “viability” value was 95.2%.

`c1ccc2c(c1)Cn1nc(Cc3nc4c(s3)CCCC4)nc1-2`: the “viability” value was 108%.

As for `COc1ccc2nc(NC(=O)NC3CCCCC3)sc2c1`, the “viability” value was 92.6%.

Consider `CC(=O)c1ccc(N2CCN(c3ncc(C(F)(F)F)cc3Cl)CC2)cc1`, for which the “viability” value was 81.7%.

For the compound `O=C(Nc1ccc(Cl)cc1F)c1cccc2ccccc12`, the “viability” value was 95.1%.

Regarding `CCc1ccccc1NC(=O)CNC(=O)c1cc(C2CC2)nn1-c1ccccc1`, the “viability” value was 93.1%.

Consider `O=C(NCc1ccc2c(c1)OCO2)Nc1ccc2ccccc2c1`, for which the “viability” value is 86.2%.

Turning to `CCN(CC)C(=O)CSc1nnc2nnc3cc(OC)ccc3n12`, the “viability” value was 102%.

Turning to `CN1C/C(=N\S(=O)(=O)c2ccccc2)N(C)C1=O`, the “viability” value is 92.3%.

`Cn1cccc1/C=C1/C(=O)NC(=O)N(Cc2ccc(F)cc2)C1=O`: the “viability” value is 92.6%.

Regarding `COCCNC(=S)N/N=C1\CC(C)CC(C)(C)C1` (stereo not given), the “viability” value is 94.2%.

With `CC(=O)Nc1cccc(-n2nnc(SCC(=O)Nc3ccc(F)c(Cl)c3)n2)c1`, the “viability” value is 91.8%.

Take `COC(=O)CN1C(CN2CCOCC2)=Nc2ccc(Br)cc2C1c1ccccc1` (stereo not given): the “viability” value was 89.5%.

For the compound `CSc1ccc(/C=C/C(=O)Nc2ccccc2)cc1`, the “viability” value is 92.7%.

Consider `CCOc1ccc(N2C(=O)CC(N)C2=O)cc1` (stereo not given), for which the “viability” value is 101%.

Regarding `O=C(NC1CCCCCCC1)c1ccc(Br)cc1`, the “viability” value is 97%.

For `CCCC(C)NC(=O)c1ccc(OCc2ccc(Cl)cc2)c(OC)c1` (stereo not given), the “viability” value was 80%.

In the case of `Cc1ccc(C)c(N2CCN(C3CCCC(C)C3)CC2)c1` (stereo not given), the “viability” value was 95.6%.

`O=C(Nc1ccc(Cl)cc1)C1CC2CCCC(C1)C2=O` (stereo not given): the “viability” value was 101%.

For the compound `Cc1ccc(NC(=O)CSc2n[nH]c(-c3ccco3)n2)cc1`, the “viability” value is 95.4%.

With `CCCC(C(=O)N1CCOCC1)N1C(=O)C2C3C=CC(C3)C2C1=O` (stereo not given), the “viability” value was 107%.

`Cc1c(C(=O)c2ccccc2)oc2ccc3ccccc3c12`: the “viability” value is 101%.

For `Cc1ccc(C(=O)Nc2c(C)cc(C)c3cccnc23)cc1`, the “viability” value is 92.3%.

Consider `COCCOC(=O)c1c(C)oc2ccc(OC(=O)c3c(OC)cccc3OC)cc12`, for which the “viability” value is 80.5%.

In the case of `COc1ccc(-c2c(-c3ccsc3)oc3ccc(N4CCOCC4)cc23)cc1`, the “viability” value was 84.5%.

As for `Cc1nn(C)c(C)c1C1C(C#N)=C(N)OC2=C1C(=O)CCC2` (stereo not given), the “viability” value was 106%.

As for `Cc1cccnc1NC(=O)c1cc2ccccc2oc1=O`, the “viability” value was 86.4%.

As to `Cc1ccc(C)c(NC(=O)C2Cc3ccccc3CN2C(=O)OCc2ccccc2)c1` (stereo not given), the “viability” value is 107%.

In the case of `CNc1ccccc1NC(=O)C1CCCN1C(=O)OCc1ccccc1` (stereo not given), the “viability” value was 101%.

Take `O=C(NC(=S)N1CCOCC1)c1ccc([N+](=O)[O-])cc1`: the “viability” value was 107%.

As for `NC(=O)CN1C(=O)C(O)(CC(=O)/C=C\C=C\c2ccccc2)c2ccccc21` (stereo not given), the “viability” value is 105%.

Consider `C=CCC(Nc1ccccc1)C12C=CC(O1)C(C(=O)OC)=C2C(=O)OC` (stereo not given), for which the “viability” value was 106%.

Turning to `COc1ccc2ccccc2c1/C=N/NC(=O)c1cccc(C)c1`, the “viability” value is 80.4%.

Regarding `COc1cc(C(=O)N/N=C/c2ccc(OC(=O)c3cccc(C)c3)cc2)ccc1O`, the “viability” value is 97%.

Regarding `Cc1ccccc1NC(=O)/C(C#N)=C\c1cc(C)n(-c2ccc(C(=O)O)cc2)c1C`, the “viability” value is 86.8%.

Regarding `Cc1cc(C)c(OCC(=O)Nc2nc3ccccc3[nH]2)c(C)c1`, the “viability” value was 90.8%.

Regarding `O=C(COc1ccc2ccccc2c1)Nc1nc2ccccc2[nH]1`, the “viability” value is 104%.

Take `Cc1ccc(SCc2c(C#N)c3ccccc3n2C)cc1`: the “viability” value was 93.7%.

Take `Clc1ccc(Cn2cc(/C=N/n3cnnc3)c3ccccc32)cc1`: the “viability” value was 88%.

Consider `Nc1nc(Sc2ncccc2[N+](=O)[O-])n[nH]1`, for which the “viability” value is 105%.

`Cc1nnnn1/C(=C\c1ccccc1)C(=O)OCC(=O)NC1CCCCC1`: the “viability” value was 105%.

`CCOC(=O)CNC(=O)CSc1ncnc2c1cnn2Cc1ccccc1`: the “viability” value was 101%.

Turning to `Cc1cc(C)n(-c2nc3ccccc3c(=O)n2OCC(=O)N(C)C)n1`, the “viability” value was 102%.

On to `CC1CCN(C(=S)NC(=O)c2ccccc2)CC1`, for which the “viability” value was 103%.

`CCc1cc2c(=O)nc3n(c2s1)Cc1ccccc1/C3=C(/O)c1ccc(F)cc1`: the “viability” value was 85.5%.

Take `CCC(CC)c1nnc(NC(=O)c2cc(-c3ccccc3)nc3ccccc23)s1`: the “viability” value is 85.5%.

Regarding `CCCSc1nnc(NC(=O)c2sc3nc(-c4cccs4)ccc3c2N)s1`, the “viability” value was 89%.

As for `COc1cc(OC)c(OC)cc1/C=C1\CCC(C2CCCC2)C1=O` (stereo not given), the “viability” value is 93.4%.

For the compound `O=C(NCc1ccc2c(c1)OCO2)C(=O)NC1CCCCC1`, the “viability” value is 85.3%.

On to `CCCCn1nc2cc(C(=O)NCC34CC5CC(CC(C5)C3)C4)ccc2c1OCC`, for which the “viability” value is 83.6%.

`O=C(OCC(=O)c1c[nH]c2ccccc12)c1cccc([N+](=O)[O-])c1`: the “viability” value is 91.4%.

As to `O=C(CSc1nnc(-c2ccncc2)o1)c1cccc([N+](=O)[O-])c1`, the “viability” value was 99%.

On to `O=C(Cn1nnc2c(cnn2-c2ccccc2)c1=O)N1CCN(c2ccccc2F)CC1`, for which the “viability” value is 97.6%.

`CCOC(=O)c1nn(-c2ccc(Cl)cc2)cc1O`: the “viability” value is 98.1%.

Turning to `CCN(CCNC(=O)Nc1ccc(Cl)cc1)c1ccccc1`, the “viability” value is 103%.

With `S=c1nccc(-c2ccc3c(c2)CCO3)[nH]1`, the “viability” value is 94.1%.

`CC(=O)Nc1scc(C)c1-c1nc2ccccc2s1`: the “viability” value is 88.1%.

With `Cc1ccc(C(=O)Nc2nc3ccccc3s2)s1`, the “viability” value was 84.5%.

Take `O=C1S/C(=C\C=C\c2ccco2)C(=O)N1c1ccccc1`: the “viability” value was 100%.

`O=C1CS/C(=N/N=C2C3CC4CC(C3)CC2C4)N1`: the “viability” value was 95%.

Take `NC(=S)N/N=C/c1ccc(/C=N/NC(N)=S)cc1`: the “viability” value was 102%.

As to `CCOC(OCC)c1cn(Cc2ccc3c(c2)C(=O)c2ccccc2C3=O)nn1`, the “viability” value is 92.2%.

Regarding `S=C(Nc1ccccc1)Nc1ccc(Cl)cn1`, the “viability” value was 92.4%.

`c1ccc(CSc2nnc(-c3ccco3)o2)cc1`: the “viability” value is 98.6%.

Take `O=C(Cn1c(=O)n(CCCC(=O)NC2CCCC2)c(=O)c2ccccc21)NCCC1=CCCCC1`: the “viability” value is 110% [at 20 µM].

For `COc1cc(/C=C/c2ccc3cccc([N+](=O)[O-])c3n2)ccc1OCC(=O)O`, the “viability” value was 107%.

For the compound `CCOc1ccc(NC(=O)/C(C#N)=C/c2cn(CC(=O)O)c3ccccc23)cc1`, the “viability” value is 102%.

On to `CC(C)(C)c1nc2scc(-c3cccs3)c2c(=O)o1`, for which the “viability” value was 89.9%.

With `O=C(CSc1nnc(-c2cnccn2)n1Cc1ccco1)Nc1ccc(Br)cc1`, the “viability” value was 100%.

For `CN(NC(=O)c1c(Cl)cccc1Cl)c1cccc(Cl)n1`, the “viability” value was 95%.

Regarding `Cc1onc(-c2ccccc2Cl)c1C(=O)NCc1ccc2c(c1)cc(C)n2C`, the “viability” value is 98.7%.

In the case of `c1ccc(OCc2nnc(-c3ccccc3)o2)cc1`, the “viability” value is 89%.

As to `CC1(C)CCN2CCC(C)(C)c3c(O)ccc1c32`, the “viability” value was 95.8%.

For `CCN(CC)C(=O)Cn1cc(C(=O)C(=O)N2CCN(c3ccccc3)CC2)c2ccccc21`, the “viability” value was 96.2%.

Take `C#C[C@]1(O)CC[C@H]2[C@@H]3CCC4=C(CCC(=O)C4)[C@H]3CC[C@@]21C`: the “viability” value was 104%.

For the compound `Cc1ccc(SCc2c(-c3ccccc3)nn(C)c2Cl)cc1`, the “viability” value is 93.7%.

For `O=C(N/N=C/c1c(O)n(Cc2ccc(F)cc2)c(=S)[nH]c1=O)c1ccncc1`, the “viability” value was 99.3%.

Regarding `COC(=O)Cn1nc(-c2ccccc2)c2ccccc21`, the “viability” value is 102%.

Turning to `COC(=O)c1c(C(=O)OC)c(C)n(Cc2ccco2)c1C`, the “viability” value was 102%.

Consider `CCOc1cc(CNCCN(C)C)c(Cl)cc1OCC(=O)NCCc1ccccc1`, for which the “viability” value is 88.7%.

With `CCc1ccc(NC(=O)c2c(Cl)nc(C)c(Cl)c2C)cc1`, the “viability” value was 80.3%.

Take `Cc1nn(-c2ccccc2)cc1/C=N/NC(N)=S`: the “viability” value was 106%.

Take `O=C(N/N=C/c1c(Cl)cccc1Cl)c1cccc(F)c1`: the “viability” value was 88.5%.

With `Cc1ccccc1/C=N\NC(=O)c1csnn1`, the “viability” value is 96%.

With `COc1ccc(/C=N\NC(=O)c2sc(N)nc2C)cc1OC`, the “viability” value is 87.3%.

Regarding `CCN(CC)C(=O)C1CCCN(c2ccc([N+](=O)[O-])cc2/C=N/NC(=O)c2cccc(O)c2)C1` (stereo not given), the “viability” value is 84.6%.

For the compound `Cc1cc(=O)[nH]c(N/N=C/c2c(O)n(-c3ccccc3)c(=O)c3ccccc23)n1`, the “viability” value is 97.6%.

Consider `CCc1ccc(NC(=S)Nc2ccc3[nH]c(=O)[nH]c3c2)cc1`, for which the “viability” value is 94.7%.

As to `COc1ccc([N+](=O)[O-])cc1NC(=O)c1ccc(Br)s1`, the “viability” value was 96.1%.

As for `CCOC(=O)c1c(NC(=O)COC(=O)c2ncc(Cl)c(Cl)c2Cl)sc(C(=O)N(C)C)c1C`, the “viability” value is 101%.

For `COc1cc(OC)c2ccc(=O)oc2c1C(CC(=O)N1CCN(c2ccccc2)CC1)c1ccc2c(c1)OCO2` (stereo not given), the “viability” value is 108%.

For `CCC(C(=O)Nc1ccccc1N1CCCC1)c1ccccc1` (stereo not given), the “viability” value is 99.2%.

Turning to `CCOCC(=O)N1CCN(c2ccc(F)cc2)CC1`, the “viability” value was 91.1%.

On to `O=C(c1cccc(Cl)c1)N1CCN(Cc2ccccc2F)CC1`, for which the “viability” value was 102%.

Consider `Cc1ccc(CNC(=O)c2ccccc2NC(=O)CSc2nnnn2C)cc1`, for which the “viability” value was 102%.

In the case of `Cc1ccc(C)c(NC(=O)COC(=O)c2ccc(S(=O)(=O)N3CCCCC3)cc2)c1`, the “viability” value is 93.8%.

For `O=c1[nH]c(C2CCN(S(=O)(=O)c3ccc(S(=O)(=O)NC4CC4)cc3)CC2)nc2c1nnn2Cc1ccc(F)cc1`, the “viability” value was 110%.

For the compound `COc1cccc(-c2nnn(CC(=O)Nc3cc(OC)c(NC(=O)c4ccco4)cc3OC)n2)c1`, the “viability” value was 85.2%.

Turning to `COCCCn1c(=O)/c(=C\c2ccccc2OC(C)C)s/c1=C(/C#N)C(=O)Nc1ccc(C(=O)O)cc1`, the “viability” value was 87%.

`O=C1c2ccccc2N2C(=O)c3ccccc3C2N1O` (stereo not given): the “viability” value is 98.3%.
